In the library only some 22% were active in any assay of this set; here they are far more common.
LmPK inh: inhibitors of Leishmania mexicana pyruvate kinase; Q27686; Potency, µM (titrated, usually from 57.5 µM), hits mostly inhibitors; AID 1721; purified LmPK, Kinase-Glo ATP luminescence, 1 h; actives 0.37% (n = 290,000)
Target sequence (Q27686 whole entry, looked up): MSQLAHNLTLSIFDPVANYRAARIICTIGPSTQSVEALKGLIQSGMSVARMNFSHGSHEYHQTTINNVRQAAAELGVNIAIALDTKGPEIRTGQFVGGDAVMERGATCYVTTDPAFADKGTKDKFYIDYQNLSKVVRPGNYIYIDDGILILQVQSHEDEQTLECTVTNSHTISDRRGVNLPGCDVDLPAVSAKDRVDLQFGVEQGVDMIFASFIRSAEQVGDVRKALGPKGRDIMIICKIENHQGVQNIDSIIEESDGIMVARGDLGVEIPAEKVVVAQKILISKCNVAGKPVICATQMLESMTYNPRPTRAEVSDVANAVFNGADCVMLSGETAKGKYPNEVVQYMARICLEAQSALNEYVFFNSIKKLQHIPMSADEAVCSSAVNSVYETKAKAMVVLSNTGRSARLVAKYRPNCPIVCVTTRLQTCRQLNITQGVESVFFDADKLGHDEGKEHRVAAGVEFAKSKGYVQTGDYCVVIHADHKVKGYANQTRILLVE
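0.1 nM LmPK, 0.5 mM PEP, 0.1 mM ADP; 50 mM imidazole pH 7.2, 7 mM MgCl2, 50 mM KCl; 1 h RT. Kinase-Glo luminescence readout, normalized to no-enzyme (full inhibition) and uninhibited wells.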
CHX counter: counter-screen for Shiga toxin inhibitors: cycloheximide protein synthesis inhibition; cell reporter, cycloheximide protein synthesis inhibition counterscreen; max response, %; actives 12% (n = 300,000); AID 2314; in the data active means max response mostly above about 13%, no sharp cut-off; inactive means mostly below about 14%; further: read at 38.3 µM for the half of the compounds with a filed dose
Pf growth 96h: P. falciparum growth inhibition at 96 hour, primary screen for plastid delayed-death inhibitors | P. falciparum luciferase reporter growth, 96 h | Potency, µM (top dose mostly 28.7 µM), hits mostly inhibitors | actives 6.9% (n = 320,000)
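Readout is luminescence from an integrated firefly luciferase in P. falciparum. Red cells, 2% hematocrit and 0.05% parasitemia final, were cultured with compound through two parasite generations (96 hours) at 37 C, 5% CO2.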
Pf growth 48h: P. falciparum growth inhibition at 48 hours (one generation); P. falciparum luciferase growth in erythrocytes, 48 h; Potency, µM (highest dose often 28.7 µM), usual class: inhibitors; actives 5.9% (n = 310,000); AID 504832
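Luciferase-expressing P. falciparum in infected erythrocytes (2% hematocrit, 0.1% parasitemia final) in RPMI 1640/0.5% Albumax were exposed to compound for 48 hours at 37 C, 5% CO2; growth read as luminescence.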
Shiga toxin inh: blocks Shiga toxin action in Vero cells. actives 9.2% (n = 290,000). inhibition, % at 38.7 µM. AID 2315. Vero cells, Shiga toxin protein synthesis inhibition reporter; in the data active means inhibition mostly above about 28%, no sharp cut-off; inactive means mostly below about 43%
Of the large screens only hits and unclear results are named; the others gave an inactive call. Unless noted, the call rests on the fitted dose curve; in most records, active means well fitted inhibition curve with a large enough effect; inconclusive means small, poorly fitted or top-dose-only effect, or another doubt; inactive means no such curve, though single readings can be large or run the other way.

CCOc1ccc2nc(SCC(=O)Nc3cc4c(cc3C(C)=O)OCO4)[nH]c2c1	Pf growth 96h 13.1µM
CON(c1nc(Cl)nc(N(C)C)n1)S(=O)(=O)c1ccc(C)cc1	none
COc1c(Cl)cccc1-c1cn2ccc(C)cc2n1	LmPK inh inconclusive, CHX counter 42.0, Shiga toxin inh 80.6
COC(=O)[C@@H]1OC(c2ccccc2)O[C@H]1C(=O)OC	none (no result: LmPK inh, Pf growth 96h, Pf growth 48h)
CCOC(=O)c1cnc2ccc(C)cc2c1NCCN1CCOCC1	Pf growth 48h 12µM
CCOc1ccc(CNC(=O)CCCc2cn(C)c3ccccc23)cc1	Pf growth 48h 3.7µM
COc1ccc(C2=C(C=C(C#N)C#N)C(c3ccccc3C)c3ccccc3O2)cc1OC (stereo not given)	Pf growth 96h inconclusive, Pf growth 48h 9.3µM
COc1ccc(-c2noc(C3CCCN(C(=O)c4ccc(F)cc4)C3)n2)cc1 (stereo not given)	CHX counter 26
N#CCN(CC#N)C(=O)C1c2ccccc2Oc2ccccc21	Pf growth 96h 2.94µM
O=C(CCc1nnc2ccc(NCc3ccco3)nn12)N1CCN(c2ccccc2F)CC1	Pf growth 96h 9.3µM
OC(CNCc1ccccn1)c1ccccc1 (stereo not given)	none
C/C(=N\NC(=O)c1ccn(C)n1)c1cccc(NC(=O)c2ccc(C)s2)c1	CHX counter 32, Shiga toxin inh 77
CNC(=O)C(=O)NCC1CCCN1S(=O)(=O)c1cccs1 (stereo not given)	none (no result: LmPK inh, CHX counter, Shiga toxin inh)
CCOC(=O)C1=C(c2ccccc2)N=c2s/c(=C\c3cc(OC)c(OC)c(OC)c3)c(=O)n2C1c1cccs1 (stereo not given)	Pf growth 96h inconclusive, Pf growth 48h 0.657µM
COc1cccc(COC(=O)Cc2ccc(S(=O)(=O)N3CCOCC3)s2)c1OC	Pf growth 48h inconclusive (no result: LmPK inh, CHX counter, Shiga toxin inh)
CCNC(=O)C(=O)NCC1CCCN1S(=O)(=O)c1cccs1 (stereo not given)	none (no result: LmPK inh, CHX counter, Shiga toxin inh)
Cc1c(NC(=O)COC(=O)C2=COCCO2)cccc1[N+](=O)[O-]	none (no result: LmPK inh, CHX counter, Shiga toxin inh)
COc1cc(OC)cc(C(=O)N[C@H](C(=O)Nc2cc(F)ccc2C)C(C)C)c1	Pf growth 48h inconclusive
COc1ccccc1OCc1cc(C(=O)NCCN2CCCC(O)C2)no1 (stereo not given)	none
CC(C)N(C(=O)CSc1ccc(S(=O)(=O)N2CCCCC2)cn1)c1ccccc1	Pf growth 96h inconclusive, Pf growth 48h 8.3µM (no result: LmPK inh, CHX counter, Shiga toxin inh)
CC(C)(O)C#Cc1ccc(C(=O)NC2CCCCC2)s1	CHX counter 27, Shiga toxin inh 74
COc1cc(SC)ccc1C(=O)Nc1ccc2c(c1)OCO2	CHX counter 37, Shiga toxin inh 71
CCc1nnc(NC(=O)CSc2nnc(-c3ccc(S(=O)(=O)N4CCCC4)cc3)n2CC)s1	CHX counter 24, Pf growth 96h inconclusive, Pf growth 48h inconclusive
Cc1ccc(/C=C/C(=O)Nc2ccc(O)c3c(=O)cc(-c4ccccc4Cl)oc23)cc1	Pf growth 96h 10µM, Pf growth 48h inconclusive
CC(C)CNc1c2c(nc3ccccc13)CCC2	Pf growth 96h inconclusive, Pf growth 48h 10.4µM
Cc1ccsc1/C=C/c1ccc2cccc(O)c2n1	LmPK inh inconclusive, CHX counter 66, Shiga toxin inh 72 (no result: Pf growth 48h)
Cc1ccc(NC(=O)C2CCN(S(=O)(=O)c3ccc4c(c3)C(C)(C)C(=O)N4C)CC2)c(C)c1	Pf growth 48h inconclusive
Cc1nc(C(C)NC(=O)CCc2nnc(-c3ccsc3)o2)cs1 (stereo not given)	Pf growth 96h inconclusive
CC(O)c1cccc(NC(=O)CCCc2ccccc2)c1 (stereo not given)	Shiga toxin inh 48.6
CC(=O)c1ccc(C(=O)N2CCC(CO)(Cc3cccc(C(F)(F)F)c3)CC2)cc1	Pf growth 96h inconclusive, Pf growth 48h inconclusive
Cc1nc(CN(C)C(=O)c2cc(COc3c(F)cccc3F)on2)cs1	none
COc1ccccc1OCC(=O)NCCSCc1ccccc1Cl	Pf growth 48h inconclusive
CCCCN(C(=O)c1cc(S(=O)(=O)N2CCOCC2)ccc1Cl)c1c(N)n(CC(C)C)c(=O)[nH]c1=O	none (no result: LmPK inh, CHX counter, Shiga toxin inh)
COc1ccc(CCNC(=O)/C=C/c2ccco2)cc1OC	Pf growth 96h inconclusive
CCOC(=O)[C@@H]1[C@H]2COc3ccccc3[C@H]2N2C(=O)N(c3ccc(C(F)(F)F)cc3)C(=O)[C@]12C	Pf growth 96h 5.22µM, Pf growth 48h 10.4µM
CCOC(=O)NCCc1c(C)nc2c(c(C)nn2C(C)(C)C)c1C	Pf growth 96h 0.17µM (no result: Pf growth 48h)
Cc1nc(C)c(-c2csc(NCc3ccco3)n2)s1	CHX counter 30.1
COc1cc(C(=O)Nc2ccncc2)c([N+](=O)[O-])cc1OC	Pf growth 96h inconclusive, Pf growth 48h inconclusive
O=C(N=Nc1ccc(NOC(=O)c2ccccc2Br)cc1)c1ccccc1O	LmPK inh inconclusive
Cc1cccc(CCNC(=O)c2cccc(N3CCCC3=O)c2)c1	CHX counter 44, Pf growth 96h inconclusive, Shiga toxin inh 75
CC(=O)Nc1ccc(CN2CCCC(C(=O)c3ccc(C(F)(F)F)cc3)C2)cc1 (stereo not given)	Pf growth 48h inconclusive
COC(=O)c1cc(C(=O)N2CCc3ccccc32)cc([N+](=O)[O-])c1	none
O=c1oc2ccccc2cc1-c1nnc(-c2cccc(Br)c2)o1	none
Clc1cccc(-c2nc(-c3ccc(-c4nn[nH]n4)cc3)no2)c1	none (no result: LmPK inh, CHX counter, Shiga toxin inh)
CCOC(=O)C1CCN(S(=O)(=O)CCNC(=O)c2ccc(F)cc2)CC1	Pf growth 48h inconclusive (no result: LmPK inh, CHX counter, Shiga toxin inh)
CCN(CC)CCNS(=O)(=O)c1ccc(C(=O)NN)cc1	Pf growth 96h inconclusive
CC(C)(C)Cc1nnc(NC(=O)CCc2ccccc2)s1	CHX counter 13
CC(=O)c1ccc(NC(=O)C(C)n2nc(-c3ccccc3)c3cc(Cl)ccc32)cc1 (stereo not given)	Pf growth 96h 1.2µM, Pf growth 48h inconclusive
Cc1ccc(S(=O)(=O)N2CCN(C(=O)COC(=O)CCOc3ccccc3C)CC2)cc1	none (no result: LmPK inh, CHX counter, Shiga toxin inh)
Cc1ccccc1OCCSc1nnc(C)n1-c1ccccc1	CHX counter 19.0 (no result: Pf growth 48h)
CN(C)CCCN(C(=O)c1ccc2c(c1)CCCC2)c1nc2ccc(F)cc2s1	Pf growth 96h inconclusive, Pf growth 48h 8.3µM
O=C(CSc1nnc(-c2ccc3c(c2)OCO3)o1)Nc1ncc(Cl)cc1Cl	CHX counter 18.7, Pf growth 96h inconclusive, Shiga toxin inh 31.0
NC1=NC[C@H](Cc2ccc(O)cc2)N1CCCCC1CCCCC1	Pf growth 96h 2.1µM, Pf growth 48h 2.1µM
CC1(C(=O)NCCN2CCOCC2)C=CC2(CCCCC2)N1C(=O)c1ccccc1 (stereo not given)	CHX counter 26, Pf growth 96h inconclusive
CC(OC(=O)c1ccccc1Br)C(=O)Nc1nc(-c2cccc([N+](=O)[O-])c2)cs1 (stereo not given)	none
CCOc1ccc(S(=O)(=O)N(C)CC(=O)N2CCN(CC)CC2)cc1	none
CC(C)c1ccc(NC(=S)N(C)CCc2ccccn2)cc1	CHX counter 30, Shiga toxin inh 88
